The values that follow come from ChEMBL document CHEMBL1157539, “Thousands of chemical starting points for antimalarial lead identification” (Nature, 2010).

Holding throughout (type): functional
Test [1] deals with Plasmodium falciparum. In words: GSK_TCMDC: Inhibition of Plasmodium falciparum 3D7 in whole red blood cells, using parasite LDH activity as an index of growth. Test compounds present at 2uM.
Test [2] relates to Plasmodium falciparum. In words: GSK_TCMDC: Inhibition of Plasmodium falciparum Dd2 in whole red blood cells, using parasite LDH activity as an index of growth. Test compounds present at 2uM.
Test [3] relates to HepG2. The test is described as follows: GSK_TCMDC: Percent inhibition of human HepG2 cell line. Test compounds present at 10uM.

Regarding `CCCN(CCCCNC(=O)c1ccc(-c2cccnc2)cc1)C1CCc2c(O)cccc2C1.Cl` (stereo not drawn), the Inhibition in test [1] came to 87%; in test [2] it was 16%; in test [3] it was 0%.
For `CC(=O)Nc1ccc(C(=O)Nc2cccc(-c3cccc(-c4nc5cc(F)ccc5[nH]4)c3)c2)cn1` the same measures were 99%, 98% and 0%.
For `COc1ccccc1C1CCN(C2CCC(NC(=O)c3ccc4[nH]c(-c5ccc(C)cc5)nc4c3)CC2)CC1` (stereo not drawn) the same measures were 100%, 100% and 100%.
Take `Cc1sc2nc(CSc3ccccc3)nc(N3CCN(CC(=O)NC4CC4)CC3)c2c1C`: the values for the Inhibition in test [1], in test [2] and in test [3] were 96%, 95% and 2%, respectively.
For `CC(C)NCc1ccc(-c2ccc(NC(=O)c3ccc(Cl)cc3)cc2)cc1.O=C(O)C(F)(F)F`, the values for the Inhibition in test [1], in test [2] and in test [3] were 90%, 8% and 60%, respectively.
For `C[C@@H](N/C(=N\c1ccc(-c2ccccc2)cc1)Nc1ccc(C#N)cc1O)c1ccc(Br)cc1` the same measures were 99%, 95% and 9%.
For `COC(=O)c1ccc(N2CCN(CCCCNC(=O)c3ccc(NC(=O)c4ccc(Cl)cc4)cc3)CC2)c(OC)c1` the same measures were 82%, 1% and 11%.
The corresponding values for `COc1ccc2ncc(C#N)c(CCN3CCC(NCc4ccc5c(n4)NC(=O)CS5)CC3)c2n1.Cl` are 89%, 17% and 9%.
Take `FC(F)(F)c1cccc(CNCCCCCNCc2ccc(Cl)cc2)c1`: the Inhibition in test [1] stood at 91%; in test [2], 15%; in test [3], 13%.
The corresponding values for `CC(=O)N(C)c1cccc(CNc2cc(C)nc(Nc3ccc(C)cc3)n2)c1` are 97%, 21% and 8%.
The corresponding values for `COc1ccc(-c2onc(C(F)(F)F)c2-c2cc3ccccc3o2)c(O)c1` are 93%, 15% and 6%.
The corresponding values for `CN(C)C(CNC(=O)c1cc(-c2ccncc2)c(-c2ccc(NC(=O)Nc3cccc(Cl)c3)cc2)o1)c1ccccc1.O=C(O)C(F)(F)F` (stereo not drawn) are 100%, 100% and 12%.
`CCC(=O)Nc1nnc(Cc2ccc(OC)c(OC)c2)s1`: the Inhibition in test [1] is 93%; in test [2], 1%; in test [3], 0%.
The corresponding values for `O=C(NCC1CCC(CNCCCc2ccccc2)CC1)c1cc(Cl)cc(Cl)c1` (stereo not drawn) are 89%, 13% and 58%.
For `CC1(C)C2C=C(CN3CCC(NC(=O)Nc4ccc(Cl)c(Cl)c4)CC3)C1CC2` (stereo not drawn) the same measures were 100%, 33% and 28%.
`Cc1occc1C(=O)Nc1nc(-c2ccccn2)nc2ccsc12`: the Inhibition in test [1] is 98%; in test [2], 98%; in test [3] it was 68%.
As to `O=C1OC(c2cc3ccccc3n2S(=O)(=O)c2ccccc2)(c2cc3ccccc3n2S(=O)(=O)c2ccccc2)c2ccccc21`, the values for the Inhibition in test [1], in test [2] and in test [3] were 95%, 78% and 1%, respectively.
For `CC(C)(C)C1=CC(=NNC(=O)c2ccncc2)C=C(C(C)(C)C)C1=O` the same measures were 99%, 99% and 47%.
For `CC(=O)Nc1ccc(C(=O)Nc2ccc(-c3cccc(-c4nc5ccccc5[nH]4)c3)cc2)cn1` the same measures were 99%, 84% and 34%.
For `COc1ccc(CN2CCC(Oc3cccc(NC(=O)c4ccc(C(F)(F)F)cc4)c3)CC2)cc1.O=C(O)C(F)(F)F` the same measures were 95%, 20% and 35%.
As for `O=S(=O)(Nc1cccc(CCN2CCC(N3CCCCC3)CC2)c1)c1ccccc1C(F)(F)F`, the Inhibition in test [1] stood at 82%; in test [2], 32%; in test [3], 21%.
For `CC(=O)Nc1cccc(CNCc2ccc(-c3cnc(N4CCCC(C)(C)C4)nc3)cc2)c1.O=CO` the same measures were 93%, 75% and 10%.
Consider `CS(=O)(=O)c1ccc(CNCc2ccc(-c3ccc(-c4nc5cc(C(F)(F)F)ccc5[nH]4)cc3)cc2)cc1.O=C(O)C(F)(F)F`, for which the Inhibition in test [1] came to 100%; in test [2], 82%; in test [3], 26%.
Turning to `CNc1ccc(CNCc2ccc(-c3ccc(-c4nc5cccc(C)c5[nH]4)s3)cc2)cc1.O=C(O)C(F)(F)F`, the results for the Inhibition in test [1], in test [2] and in test [3] were 100%, 94% and 29%, respectively.
The corresponding values for `Cc1nc(Nc2ccncc2)cc(-c2ccncc2)n1` are 100%, 3% and 6%.
For `COc1ccc2nccc([C@@H](O)CN3CCC(NCc4ccc5c(c4)OCCO5)CC3)c2c1.O=C(O)C(=O)O`, the Inhibition is 100% in test [1], 92% in test [2] and 9% in test [3].
The corresponding values for `O=C(NCCCN1CCCC1=O)NCc1ccccc1` are 99%, 4% and 8%.
For `CCCNc1nc(NCc2c(C)cccc2C)nc(NC(C)(C)C)n1` the same measures were 91%, 89% and 15%.
For `Cc1noc(C)c1-c1cccc(CNCc2cccc(-c3csc(-c4nc5ccccc5[nH]4)c3)c2)c1.O=C(O)C(F)(F)F` the same measures were 100%, 74% and 32%.
As to `CO.Cc1nc(N)nc(N)c1OCc1cccc2c1ccc1ccccc12.Cl`, the Inhibition was 95% in test [1], 16% in test [2] and 54% in test [3].
For `COc1cccc(Nc2nc(Nc3cccc(C#N)c3)cc(-c3ccncc3)n2)c1` the same measures were 100%, 46% and 28%.
Regarding `Cl.N#Cc1ccc(NC(=O)Nc2ccc3c(c2)CCN(C2CCC2)CC3)cc1`, the results for the Inhibition in test [1], in test [2] and in test [3] were 96%, 11% and 6%, respectively.
The corresponding values for `O=C(NCCc1ccc(O)cc1)n1c2ccccc2c2ccccc21` are 83%, 76% and 3%.
For `c1cncc(Oc2ccc(Nc3ccnc4cc(-c5cccc(CN6CCCCC6)c5)ccc34)cc2)c1` the same measures were 100%, 100% and 33%.
For `O=C(/C=C/c1ccc(Cl)c(Cl)c1)NCCCCCN1CCC(NC(=O)Nc2ccc(Cl)c(C(F)(F)F)c2)CC1` the same measures were 99%, 19% and 76%.
For the compound `Cc1cc(C(F)(F)F)n2nc(C(=O)N(Cc3cncn3Cc3ccccc3F)CC3CC3)cc2n1`, the values for the Inhibition in test [1], in test [2] and in test [3] were 100%, 100% and 0%, respectively.
For `Cc1onc(-c2ccccc2)c1-c1nc(NCc2ccccc2Cl)no1`, the Inhibition was 99% in test [1], 92% in test [2] and 2% in test [3].
The corresponding values for `CC[C@@H]([C@@H](Cc1cc2ccccc2s1)C(=O)N[C@@H](CCCCNC(=O)OCc1ccccc1)C(=O)Nc1ccccn1)N(O)C=O` are 96%, 70% and 36%.
Take `Cc1cccc2nc(-c3ccc(-c4ccc(CN5CCC(CO)CC5)cc4)s3)[nH]c12.O=C(O)C(F)(F)F`: the Inhibition is recorded as 100% in test [1], 82% in test [2] and 15% in test [3].
For the compound `CC(C)CC(=O)N1CCNC[C@@H]1C(=O)NCCSCc1c(F)cccc1Cl.O=C(O)C(F)(F)F`, the Inhibition in test [1] is on record as 86%; in test [2], 3%; in test [3] it was 1%.
For `Fc1ccc2[nH]c(-c3cccc(-c4ccc(CN5CCN(c6ccncc6)CC5)cc4)c3)nc2c1.O=C(O)C(F)(F)F` the same measures were 100%, 67% and 39%.
On to `Cc1ccc(NC(=O)N2CCCN(CCCCCNC(=O)/C=C/c3ccc(Cl)c(Cl)c3)CC2)cc1`, for which the Inhibition was determined as 99% in test [1], 2% in test [2] and 12% in test [3].
For `CC(C)(C)Oc1ccc(C[C@@H]2NC3(C(=O)N(Cc4ccc(Cl)c(Cl)c4)c4ccccc43)C3C(=O)N(c4ccc(Br)cc4)C(=O)C32)cc1` (stereo partly drawn), the Inhibition was 86% in test [1], 25% in test [2] and 1% in test [3].
For `O=C(NCCCCN1CCC2c3cccc(O)c3CCC21)c1ccc(-c2ccccc2)cc1` (stereo not drawn) the same measures were 81%, 50% and 23%.
For `CC(C)(C)c1cc(CN2CCN(Cc3ccccc3)CC2)cc(C(C)(C)C)c1O` the same measures were 97%, 0% and 9%.
The corresponding values for `COCCNC(=O)c1ccc(OC2CCN(CC(C)=Cc3ccccc3)CC2)c(Cl)c1` are 94%, 95% and 18%.
Turning to `O=C(/C=C/c1ccc(Cl)c(Cl)c1)NC1CCN(Cc2ccc(O)cc2)C1.O=C(O)C(F)(F)F` (stereo not drawn), the Inhibition in test [1] worked out at 97%; in test [2], 4%; in test [3], 15%.
The corresponding values for `Cc1ccc(NC(=O)c2ccc(CN3CCCN(Cc4cccc(O)c4)CC3)cc2)cc1C.O=C(O)C(F)(F)F` are 98%, 25% and 33%.
For `Cc1ccc(CN2CCCN(Cc3cccc(NC(=O)c4ccc(-c5ccccc5)cc4)c3)CC2)cc1C.O=C(O)C(F)(F)F` the same measures were 84%, 19% and 43%.
The corresponding values for `CCCCCCCN1CC[C@@H](CCCc2ccnc3ccc(OC)cc23)[C@@H](CNC)C1.O=C(O)C(=O)O` are 100%, 95% and 25%.
Turning to `Cl.N=C(N)NN=Cc1ccc2ccc3ccccc3c2c1`, the values for the Inhibition in test [1], in test [2] and in test [3] were 100%, 89% and 34%, respectively.
For `Cc1ccc2nc(C)cc(N/N=C/c3ccccc3[N+](=O)[O-])c2c1` the same measures were 100%, 100% and 5%.
For `CC(CN1CCN(C)CC1)C(=O)Nc1ccc(-c2cccc(-c3nc4cc(F)ccc4[nH]3)c2)cc1` (stereo not drawn) the same measures were 100%, 99% and 8%.
The corresponding values for `CC1(CCCCN2CCC(Cc3ccccc3)CC2)C(=O)Nc2ccccc21.Cl` (stereo not drawn) are 100%, 28% and 66%.
On to `Cc1cc(N[C@@H](Cc2ccccc2)C(=O)NCCOc2ccccc2)nc(NCC2CCCCC2)n1.O=C(O)C(F)(F)F`, for which the Inhibition in test [1] was 100%; in test [2], 75%; in test [3] it was 30%.
For `Cc1c(CNCCN2CCCCC2)c(C(=O)O)c(C)n1Cc1ccc(Cl)cc1` the same measures were 97%, 93% and 4%.
In the case of `COc1cc(OC)cc(-c2nn(-c3ccc([N+](=O)[O-])cc3Cl)c(=S)n2CC2CCCO2)c1` (stereo not drawn), the Inhibition in test [1] is 98%; in test [2], 98%; in test [3] it was 5%.
For `COCC(C)n1c(SCC(=O)Nc2cc(C(F)(F)F)ccc2Cl)nc2ccccc2c1=O` (stereo not drawn), the Inhibition came out at 97% in test [1], 96% in test [2] and 3% in test [3].
For `COc1ccc(NC(=O)[C@H](Cc2ccccc2)Nc2cc(C)nc(NCCOc3ccccc3)n2)cc1.O=C(O)C(F)(F)F` the same measures were 98%, 25% and 11%.
The corresponding values for `COc1ccc(NC(=O)c2ccc(-c3nc(-c4cccc(C(F)(F)F)c4)cs3)cc2)cc1N1CCN(C)CC1` are 98%, 59% and 29%.
The corresponding values for `Cn1cc(C2CCN(CCCCNC(=O)c3ccc(C(=O)Nc4ccc(C#N)cc4)cc3)CC2)c2ccccc21` are 100%, 58% and 16%.

In general, Inhibition refers to how much of the control response was suppressed.
